# According to PubChem BioAssay (NCI):
# Compounds without any hit were thinned out: in the full panel of roughly 83,000, 20% have a hit.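 Cell lines were cultured in 96-well plates, exposed to a single compound concentration, and assessed for percent growth 48 hours later.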 A number with no mark means an inactive call. Calls of active or inactive are those of the source. Rule for the calls: active = growth percent below 10; inactive = the rest.
# System: HL-60(TB) leukemia
# Assay: NCI-60 one-dose screen, 48 h (100 = growth as untreated, 0 = no growth, -100 = all killed)
# Conditions: 10 µM unless noted
row,SMILES,growth
1,O=C(CCN1CCCC1)Nc1ccc2c(NCCCCc3ccccc3)c3ccccc3nc2c1,-62.3% (active)
2,OC(CNc1ccnc2cc(Cl)ccc12)CNc1ccnc2cc(Cl)ccc12,-5.79% (active)
3,CN(C)C/C=C/C(=O)Nc1cc2c(Nc3ccc(F)c(Cl)c3F)ncnc2cc1OCCOC(F)F,13.2%
4,Cc1ccc(C2=C/C(=C/c3ccc(Br)cc3)C(=O)N2CCc2ccc(S(N)(=O)=O)cc2)cc1,96.7%
5,COC(=O)C(Cc1ccccc1)n1cc(COc2nc(Cl)nc(Nc3ccc(Cl)cc3)n2)nn1 (stereo not given),72.2%
6,Nc1nc(C(=O)N/N=C/c2ccc(F)cc2)nn1-c1ccc(S(N)(=O)=O)cc1,99.5%
7,COc1ncnc2c(-c3ccccc3)cn(COCc3ccccc3)c12,53.1%
8,O=C1/C(=C\c2ccccc2)CN(C(=O)c2ccccc2F)C/C1=C\c1ccccc1,10.1%
9,CC1Cc2cc(F)ccc2-n2cccc21 (stereo not given),111%
10,O=c1c(/C=C/c2ccco2)nnc2sc(Nc3ccc(Cl)cc3)nn12,101%
11,COc1cc2c(cc1[N+](=O)[O-])-c1ccc([N+](=O)[O-])cc1/C2=N/NC(N)=S,88.3%
12,Cc1ccc(C2=NN(c3ccc(S(N)(=O)=O)cc3)C(c3cn(-c4ccccc4)nc3-c3ccccc3)C2)cc1 (stereo not given),16.5%
13,COC(=O)[C@H](Cc1ccc(O)cc1)NC(=O)[C@@H](OC)[C@@H]1Cc2cc3cc(OC4CC(OC5CC(O)C(O)C(C)O5)C(O)C(C)O4)c(C)c(O)c3c(O)c2C(=O)[C@H]1OC1CC(OC2CC(OC3CC(C)(O)C(O)C(C)O3)C(O)C(C)O2)C(O)C(C)O1 (stereo not given in full),8.2% (active)
14,Cc1n(Cc2ccc3ccccc3c2)c2ccccc2[n+]1Cc1ccc2ccccc2c1,-60.3% (active)
15,Cc1cnc(Nc2ccc(OCCN3CCCC3)cc2)nc1NCc1ccco1,81.2%
16,O=C(Oc1cccnc1)c1ccsc1Nc1ccnc(C(F)(F)F)c1,25.9%
17,CC(CCc1ccccc1)NC(=O)c1n[nH]c(=O)c2ccccc12 (stereo not given),88.3%
18,O=[N+]([O-])c1ccc(-c2noc(-c3cccs3)n2)cc1,70.1%
19,O=C1c2ccccc2C(=O)C1c1ccc(Br)cc1,105%
20,O=C1CC(c2nc3ccccc3[nH]2)CN1C1CCCCC1 (stereo not given),101%

row,SMILES,growth
1,C#Cc1cccc(NC(=O)Nc2cccc(N=C=S)c2)c1,98.7% [8.25 µM]
2,COc1ccc(C(=O)C(C)C)c2ccccc12,78.9%
3,C/C(=N\Nc1ccc([N+](=O)[O-])cc1[N+](=O)[O-])c1ccc(Br)cc1,101%
4,CC(=O)Nc1ccc(C(=O)CCl)cc1,-19.4% (active)
5,Cc1ccc(S(=O)(=O)N2CCC(C(=O)Nc3ccc(F)cc3F)CC2)cc1,88.2%
6,CC1=CCC(OC(=O)C(C)(C)CC(O)(C(C)O)C(O)C2(C)C=CC(Cc3ccc(C(C)C)cc3)(C(C)C)CC2)(C(C)C)CC1 (stereo not given),95.9%
7,Cc1ccn2c(-c3csc(Nc4cccc(O)c4)n3)c(C)nc2c1,-19.4% (active)
8,CCCCCCCCCCCC(=O)OC(C)C(=O)NCCCC (stereo not given),99.4%
9,COc1cc2ncnc(NC3CCC(O)CC3)c2cc1OC (stereo not given),97.7%
10,CC(C)(C)c1cc(Br)cc(C(C)(C)C)c1O,94.1%
11,NC(=O)c1ccc(C2C3=C(CCCC3=O)OC3=C2C(=O)c2ccccc2C3=O)cc1 (stereo not given),-30.4% (active)
12,C/C=C1/CN(CCCCC)CC[C@H]1C(=O)c1cc2ccccc2[nH]1,90.6%
13,C[N+](C)=c1ccc2nc3c(cc(NCCCNc4cc5oc6cc(=[N+](C)C)ccc-6nc5c5ccccc45)c4ccccc43)oc-2c1,-7.2% (active)
14,CC(C)N1CC(=O)N2CSCC2C1=O (stereo not given),102%
15,Cn1c2ccc(Br)cc2c2c3c(c4c5ccccc5[nH]c4c21)C(=O)N(O)C3=O,-58.6% (active)
16,Cc1ccc2c(c1)C(=O)/C(=C/c1cccc(OCC(=O)c3ccc(Cl)cc3)c1)CS2,43.1%
17,O=S(=O)(Nc1cc(Sc2nc3ccccc3s2)c(O)c2ccccc12)c1ccc2ccccc2c1,71.6%
18,CN(C)CCCn1c2c(c3cnccc3c1=O)C(=O)c1ccccc1-2,2.29% (active)
19,CN1CCN(Cc2ccc(NC(=O)c3cncc(C#Cc4ncc5ccccn45)c3)cc2C(F)(F)F)CC1,-3.92% (active)
20,O=C1C2(c3ccccc3)C(c3ccccc3)=C(c3ccccc3)C1(c1ccccc1)C1CC=CC12 (stereo not given),76.3%
